Source: PubChem BioAssay
Only some compounds are listed: those with a hit (about 9.7% of all), similar ones and a draw of the others.
Autofluor 339 = intrinsic fluorescence of library compounds, ex339/em460 – biochemical, MLSMR library, data from DPM-DC assay, artefact control, profiling panel | fluorescence fold increase at 10 µM | AID 709 | compound autofluorescence, ex339/em460 nm, NADH buffer; hits give high values; 1 = no-compound wells, NADH background | 65,000 tested, 5.5% active;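 active = at 10 µM, mean starting fluorescence two-fold or more over control wells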;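 also: signal is the first read of a kinetic run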
Abs 340nm = absorbance at 340 nm. compound absorbance at 340 nm, fold over control. fold change at 10 µM. 65,000 tested, under 10 active. AID 708;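 active = at 10 µM dose, initial 340 nm absorbance at least 2 fold that of control wells; inactive = change under 2 fold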;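 also: initial absorbance extrapolated from kinetic A340 decline of NADH oxidation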
WNV protease inh = WNV NS2B-NS3 proteinase inhibition; P06935; WNV NS2B-NS3 protease, fluorogenic substrate Ex360/Em465; hits give low values; z-score (no concentration beside the values); 65,000 tested, 0.18% active; AID 577; in the data active = z-score below about -3
Target sequence (P06935 1371-1501 limits assumed): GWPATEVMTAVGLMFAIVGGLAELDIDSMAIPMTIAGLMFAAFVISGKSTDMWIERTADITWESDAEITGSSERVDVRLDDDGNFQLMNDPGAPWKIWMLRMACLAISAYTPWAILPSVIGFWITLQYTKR
Target sequence (P06935 1502-1679 limits assumed): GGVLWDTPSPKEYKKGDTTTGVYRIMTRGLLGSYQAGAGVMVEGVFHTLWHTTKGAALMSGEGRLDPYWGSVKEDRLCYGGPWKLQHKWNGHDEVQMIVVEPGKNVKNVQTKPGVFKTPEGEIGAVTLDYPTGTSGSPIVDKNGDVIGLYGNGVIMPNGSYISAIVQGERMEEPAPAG
M1 antagonist = M1 muscarinic receptor (rat) antagonism | CHO-M1 cells, Fluo-4 calcium, ACh EC80 antagonist mode; hits give low values | B-score at 10 µM | P08482 | 64,000 tested, 3.4% active;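 active = calcium fluorescence response, raw or row-and-column corrected B-score, differing from the plate sample mean either way at a set confidence level, mostly lower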
BAP1 inh = blocks human BAP1 ubiquitin-AMC hydrolysis; recombinant BAP1, Ub-AMC hydrolysis fluorescence kinetic; hits give low values; calls only at 20 µM; 72,000 tested, 0.48% active; AID 436;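 active = activity remaining at or below 50% of control, provided the compound also passes the data quality filters; inactive = the rest, including low values that fail the filters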;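 also: 100% = DMSO wells rate and 0% = substrate alone blank rate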
M1 agonist = activates the M1 muscarinic receptor; B-score at 10 µM; 64,000 tested, 3% active; AID 626; CHO-M1 cells, Fluo-4 calcium fluorescence, agonist mode; hits give high values;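 active = fluorescence rise, raw or as B-score row- and column-corrected plate score, outside the 99.7% band of its plate's samples, either direction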
BAP1 inh confirm = confirmation of human BAP1 enzyme inhibitors | 310 tested, 8% active | shares compounds with BAP1 inh | % of control activity, % at 20 µM | purified BAP1, Ub-ethyl ester hydrolysis, HPLC; hits give low values;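 active = percent of control activity at or below 60%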
* marks the source's active call; other numbers are inactive results.

COCCCn1c(N)c(C(=O)OCCOC)c2nc3ccccc3nc21 was read as Autofluor 339 3.8*, Abs 340nm 1.1, WNV protease inh 2.2, M1 antagonist -0.32 and M1 agonist 0.026.
`CCCOC(=O)COc1cc(C)cc2oc(=O)c3c(c12)CCC3` gave Autofluor 339 2.2*, Abs 340nm 1, WNV protease inh -0.54, M1 antagonist 0.75, BAP1 inh inactive and M1 agonist -0.58.
`CC(=O)c1c(C)n(CC2CCCO2)c2ccc(O)cc12` (configuration not stated) gave Autofluor 339 1.1, Abs 340nm 1.1, WNV protease inh -1.7, M1 antagonist -2.1, BAP1 inh inactive and M1 agonist 0.047.
`CCOC(=O)c1ccc(NC(=O)c2c(O)[nH]c(=O)[nH]c2=O)cc1` gave Autofluor 339 1.1, Abs 340nm 1, WNV protease inh -1.5, M1 antagonist 0.27, BAP1 inh inactive and M1 agonist 86*.
Screening O=C1CCCN1CC#CCN1CCCC1 returned BAP1 inh inactive.
CCCNC(=O)c1c(N)n(Cc2ccc3c(c2)OCO3)c2nc3ccccc3nc12 was read as Autofluor 339 2.1*, Abs 340nm 0.99, WNV protease inh 1.2, M1 antagonist 1.1 and M1 agonist -0.8.
`CC(=O)Oc1ccc(C(=O)Nc2ccc(Cl)cc2C(=O)c2ccccc2)cc1` gave BAP1 inh inactive.
`CC(C)OCCCNC(=O)c1c(N)n(Cc2cccs2)c2nc3ccccc3nc12` gave Autofluor 339 3*, Abs 340nm 1, WNV protease inh 0.1, M1 antagonist -2.8, BAP1 inh inactive and M1 agonist -0.47.
For COC(=O)c1c(N)n(Cc2ccc(OC)cc2)c2nc3ccccc3nc12 the results were Autofluor 339 3.7*, Abs 340nm 1.1, WNV protease inh 1.6, M1 antagonist 0.11 and M1 agonist -1.4.
Screening O=C(COc1ccc(Cl)cc1)Nc1ccc(Br)cc1C(=O)c1ccccc1 returned BAP1 inh inactive.
`CC(C)CC12CN3CCN(CC(C3)C1O)C2` (configuration not stated) gave Autofluor 339 1.1, Abs 340nm 1.1, WNV protease inh -1, M1 antagonist 1.4*, BAP1 inh inactive and M1 agonist 1.1.
CCc1nc2ccccc2c(=O)n1-c1ccc(O)cc1 was read as BAP1 inh inactive.
CNc1ccc2oc(C[C@H]3O[C@@]4(CC[C@H]3C)O[C@H]([C@H](C)C(=O)c3ccc[nH]3)[C@H](C)C[C@H]4C)nc2c1C(=O)O was read as BAP1 inh active.
Screening CCCCNC(=O)c1c(N)n(CCCOC)c2nc3ccccc3nc12 returned Autofluor 339 2.4*, Abs 340nm 1, WNV protease inh 1.1, M1 antagonist 0.17, BAP1 inh inactive and M1 agonist -1.3.
`COc1ccc(C(=O)CN2CCOCC2)cc1F` gave Autofluor 339 1.1, Abs 340nm 1, WNV protease inh -0.07, M1 antagonist 0.23, BAP1 inh inactive and M1 agonist -0.46.
Screening O=C(Nc1cccnc1)c1c(O)c2c(n(Cc3ccccc3)c1=O)CCCC2 returned Autofluor 339 1.1, Abs 340nm 1.1, WNV protease inh -0.84, M1 antagonist 0.031, BAP1 inh active, M1 agonist 0.58 and BAP1 inh confirm 69.
CCOC(=O)c1c(N)n(CCCOC(=O)c2ccco2)c2nc3ccccc3nc12 was read as Autofluor 339 4*, Abs 340nm 1.1, WNV protease inh 1.8, M1 antagonist -0.15, BAP1 inh inactive and M1 agonist 2.2.
COc1cc(C(=O)OC2CC3CCC(C2)N3C)cc(OC)c1OC (configuration not stated) was read as BAP1 inh inactive.
`O=C(Nc1ccc(Cl)cc1C(=O)c1ccccc1Cl)c1ccc([N+](=O)[O-])s1` gave BAP1 inh inactive.
Screening CCC(=NC1CCN(Cc2ccccc2)CC1)c1c(O)[nH]c(=O)[nH]c1=O returned Autofluor 339 1, Abs 340nm 0.99, WNV protease inh 1, M1 antagonist -0.39, BAP1 inh inactive and M1 agonist -0.043.
Nc1c(C(=O)NCc2ccco2)c2nc3ccccc3nc2n1CCN1CCCCC1 was read as Autofluor 339 2.3*, Abs 340nm 1.1, WNV protease inh 1.4, M1 antagonist 0.89, BAP1 inh inactive and M1 agonist 1.5.
CC12CN3CCN(CC(C3)C1O)C2 (configuration not stated) was read as Autofluor 339 1.1, Abs 340nm 1, WNV protease inh 0.05, M1 antagonist -0.13, BAP1 inh inactive and M1 agonist -0.87.
`Cc1ccc(C)c(N2CCNCC2)c1` gave BAP1 inh inactive.
C=CCC1(CN2CCCCCC2=O)C(=O)NC(=O)NC1=O was read as Autofluor 339 1.1, Abs 340nm 1, WNV protease inh -6.5*, M1 antagonist -0.48, BAP1 inh inactive and M1 agonist -0.64.
Screening Nc1c(C(=O)NC2CCCC2)c2nc3ccccc3nc2n1CC1CCCO1 (configuration not stated) returned Autofluor 339 3.7*, Abs 340nm 1, WNV protease inh 1.8, M1 antagonist 0.72, BAP1 inh inactive and M1 agonist -0.053.
`Cc1cc(OCC(=O)O)c2c3c(c(=O)oc2c1)CCCC3` gave Autofluor 339 2.5*, Abs 340nm 1, WNV protease inh -0.37, M1 antagonist -0.016 and M1 agonist -0.39.
`CC12CCC(O)CC1=CCC1C2CCC2(C)C(O)C(=Cc3ccc(OC(F)F)cc3)CC12` (configuration not stated) gave BAP1 inh inactive.
O=c1c(Cl)c(Cl)[nH]c(Cl)c1Cl was read as BAP1 inh inactive.
For O=C(Nc1ccc(Br)cc1C(=O)c1ccccc1Cl)c1ccc([N+](=O)[O-])cc1 the results were BAP1 inh inactive.
`O=P(Nc1cccc(F)c1)(Oc1ccccc1Cl)Oc1ccccc1Cl` gave BAP1 inh inactive.
